In PubChem BioAssay (NCI):
The panel holds about 83,000 compounds, 20% with a hit somewhere; the sample as a whole holds those more often.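 96-well plates, one dose, 48 hours. Percent growth reported; active if below 10.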 Unmarked numbers belong to inactive results. Activity calls are given as the source filed them.

Assays:
Test in all cases: NCI-60 one-dose screen, 48 h (100 = growth as untreated, 0 = no growth, -100 = all killed)
Settings in all cases: 10 µM unless noted
DU-145 prostate = test system: DU-145 prostate
K-562 leukemia = test system: K-562 leukemia
MALME-3M melanoma = test system: MALME-3M melanoma
MDA-MB-231 breast = test system: MDA-MB-231 breast
RXF 393 renal = test system: RXF 393 renal
SF-268 CNS = test system: SF-268 CNS
SF-295 CNS = test system: SF-295 CNS
UACC-257 melanoma = test system: UACC-257 melanoma
M14 melanoma = test system: M14 melanoma

SMILES	growth (DU-145 prostate)	growth (K-562 leukemia)	growth (MALME-3M melanoma)	growth (MDA-MB-231 breast)	growth (RXF 393 renal)	growth (SF-268 CNS)	growth (SF-295 CNS)	growth (UACC-257 melanoma)	growth (M14 melanoma)
Cn1c(=O)c2[nH]c(C(O)C(O)C(O)C(O)CO)nc2n(C)c1=O (centres undefined)	109%	95.1%	97%	101%	115%	106%	103%	93.6%	105%
CCOC(=O)c1c2c(n3ccc(NC(=O)CCN(CC)CC)cc13)C(=O)c1ncccc1C2=O	66.5%	49.7%	76.9%	42.4%	67.2%	41.9%	38%	57.3%	49.7%
CN(C)c1ccc(C2Nc3ccccc3-n3cccc32)cc1 (centres undefined)	114%	121%	99.6%	96.5%	98.5%	103%	102%	111%	99.1%
O=c1[nH]c(-c2ccccn2)nc2sc3c(c12)CCCCC3	48.8%	21.4%	75.3%	52.4%	70.4%	47.6%	33.1%	73.4%	43.3%
CCN(CC)C12CCCCC1(C)C(C#N)(C#N)C(C#N)=C(N)O2 (centres undefined)	107%	95.5%	92.3%	108%	144%	99.6%	98%	114%	102%
N#CC1=C(N)Oc2c(ccc3ccccc23)C1c1cccs1 (centres undefined)	-21.2% (active)	0.938% (active)	36.4%	-9.69% (active)	8.35% (active)	9.29% (active)	24.7%	75.1%	17.3%
CC(=O)C1=C(O)C=C2Oc3c(C(=O)/C=C/c4c(Cl)cccc4Cl)c(O)c(C)c(O)c3[C@]2(C)C1=O	6.3% (active)	-26.7% (active)	-67.7% (active)	-63.4% (active)	-48.9% (active)	-20.4% (active)	-37% (active)	-37% (active)	-10.9% (active)
CCOC(=O)/C=C/C(=O)[C@H](CC(C)C)NC(=O)[C@H](Cc1ccccc1)NC(=O)OCc1ccccc1	68.3%	5.9% (active)	103%	63.5%	26.8%	84.8%	99.7%	70.7%	65.6%
CN1CCOCCOCCOc2ccccc2NC(=O)c2nc(cnc2N)-c2ccc(cc2)S1(=O)=O	31.1%	15.9%	55.7%	66.3%	29.9%	63.3%	57.7%	-34.6% (active)	26.9%
Cc1ccc(S(=O)(=O)n2cc(-c3csc(-c4cn(C)c5ncccc45)n3)c3ccccc32)cc1	78.3%	26.7%	68.5%	42.6%	74.3%	74.1%	41.9%	70.8%	34.2%
COc1cc(-c2cnc3nonc3n2)c(OC)c2c1OCO2	113%	49.2%	91.5%	89.4%	90.9%	99%	104%	93.6%	107%
c1ccc2sc(SCCCn3ccnc3)nc2c1	101%	103%	96.1%	89.6%	95.2%	98.4%	97.4%	87.3%	102%
CCCCCCCCSC1=CC(=O)C(OC)=C(OC)C1=O	68.5%	3.59% (active)	-53.4% (active)	24.2%	-69.7% (active)	43.6%	74.1%	-35.3% (active)	26.6%
C[C@@]1(N2C(=O)OC[C@@H]2c2ccccc2)C(=O)N([C@H](CC(=O)N2CCC(N3CCCCC3)CC2)C(=O)NCc2cccc(C(F)(F)F)c2)[C@@H]1/C=C/c1ccccc1	63.5%	-40.6% (active)	-69.5% (active)	31%	61%	63.2%	100%	-72.1% (active)	-54.3% (active)
ClC1=C2NC=NC2n2c(nnc2-c2ccc(Cl)cc2)N1 (centres undefined)	112%	91.1%	129%	95.6%	101%	111%	97.8%	101%	102%
Cn1c(=O)c2c(ncn2CC[N+](C)(C)C)n(C)c1=O	104%	92.1%	105%	104%	111%	98.6%	103%	94.4%	103%
COc1cc(NCCCCN=C(N)N)c2ncccc2c1	108%	84.6%	13.6%	63.5%	112%	30.4%	87%	102%	96.5%
CCN(C(=O)CN1CCN(c2cc3c(cc2F)c(=O)c(C(=O)O)cn3CC)CC1)c1nc(-c2ccccc2)cs1	23.3%	12.3%	-5.46% (active)	6.19% (active)	4.13% (active)	22.7%	-17.5% (active)	-9.83% (active)	18.3%
O=C(NCc1cccc(C(F)(F)F)c1)[C@H](CCC(=O)N1CCN(C2CCCCC2)CC1)N1C(=O)[C@@H](N2C(=O)OC[C@@H]2c2ccccc2)[C@H]1/C(Cl)=C/c1ccccc1	60.7%	31.5%	47.8%	33.1%	52.2%	31%	46.5%	24.9%	37.9%
CC(C)[C@H]1COC(=O)N1[C@@H]1C(=O)N([C@@H](CCC(=O)N2CCN(C3CCCC3)CC2)C(=O)N[C@@H]2CCCc3ccccc32)[C@@H]1/C=C/c1cccc(Br)c1	40.5%	41.9%	13.1%	26.3%	53.3%	8.27% (active)	51.5%	-34.6% (active)	25.8%
CC/C=C\C[C@H](F)C/C=C1/C(=O)C=C[C@@H]1C/C=C\CCCC(=O)OC	25.7%	-5.83% (active)	-13.6% (active)	3.26% (active)	-45.5% (active)	26%	4.48% (active)	-0.592% (active)	1.2% (active)
CC/C(=C(\c1ccc(O)cc1)c1ccc(OCCN(C)CCN(C)C(=O)CCCCC(=O)c2c(C)[nH]c(/C=C3\N=C(c4ccc[nH]4)C=C3OC)c2C)cc1)c1ccccc1	65.8%	42.9%	116%	35.1%	83%	75.9%	89.2%	99.8%	39.7%
CC(=O)Oc1ccc(Nc2c3ccccc3nc3ccccc23)cc1	8.74% (active)	6.78% (active)	-33.2% (active)	23.6%	-2.55% (active)	22%	-21.8% (active)	-25.7% (active)	20.7%
CCN(CC)CCC(=O)c1ccc(OC)c2ccccc12	116%	43.9%	104%	110%	81.8%	110%	99.6%	89.4%	90.1%
CC(C)(C)c1nn(-c2ccccc2)c2c1CC1(CN2Cc2ccc3c(c2)OCO3)C(=O)c2ccccc2C1=O	112%	89.8%	148%	94.6%	93%	111%	106%	104%	120%
COc1ccc2nc3cc(Cl)ccc3c(N3CCN(c4nccc(Nc5ccc(Cl)cc5)n4)CC3)c2c1	75.5%	10.8%	120%	60.3%	53.1%	53.7%	84.1%	88.7%	43.4%
